{"source": "PubChem BioAssay AID1851", "about": "(National Center for Advancing Translational Sciences (NCATS), 2009)", "note": "Hit rate of the full screen: of about 16,000 compounds, about 5,100 (32%) were called active. Inconclusive results (about 25%) are left out. Calls follow the shape of the dose curve; as a rule, active = well fitted curve in the direction sought with a large enough effect; inconclusive = small, poorly fitted or top-dose-only effect, or effect the other way; inactive = no such curve, though single readings can be large or run the other way. The list shows a part of the results. % is scaled to controls: 0 for no effect and ±100 for the full control effect."}
{"target": "Cytochrome P450 3A4 (Homo sapiens) (UniProt P08684)", "sequence (P08684 whole entry, looked up)": "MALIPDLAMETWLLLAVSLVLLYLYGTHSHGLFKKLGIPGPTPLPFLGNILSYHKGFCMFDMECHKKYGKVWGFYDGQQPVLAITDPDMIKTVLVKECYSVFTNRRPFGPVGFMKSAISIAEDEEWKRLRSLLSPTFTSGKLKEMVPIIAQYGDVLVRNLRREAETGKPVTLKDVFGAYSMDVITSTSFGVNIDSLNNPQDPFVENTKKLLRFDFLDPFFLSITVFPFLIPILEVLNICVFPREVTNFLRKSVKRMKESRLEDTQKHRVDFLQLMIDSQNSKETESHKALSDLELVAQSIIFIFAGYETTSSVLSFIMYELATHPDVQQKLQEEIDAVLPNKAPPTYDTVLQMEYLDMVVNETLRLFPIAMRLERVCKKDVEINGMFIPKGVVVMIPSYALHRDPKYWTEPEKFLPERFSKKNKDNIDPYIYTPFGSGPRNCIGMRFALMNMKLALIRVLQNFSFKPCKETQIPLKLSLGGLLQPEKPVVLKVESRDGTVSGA", "experiment": "Cytochrome panel assay with activity outcomes", "conditions": "recombinant CYP, pro-luciferin dealkylation, luminescence, p450-cyp3a4; series mostly up to 57.1 µM"}
{"smiles": "N#Cc1cccc(-c2nc(Nc3ccccc3)c3ccccc3n2)c1", "AC50": "inactive"}
{"smiles": "O=C(O)CN(CCN(CC(=O)O)CC(=O)O)CCN(CC(=O)O)CC(=O)O", "AC50": "inactive"}
{"smiles": "CCCc1nnc(NC(=O)C(CC)OC(=O)c2cc(C)nc3ccccc23)s1", "note": "(stereo not given)", "AC50": "12.6 µM (active)"}
{"smiles": "O=C(Oc1ccccc1)N1CCC2(CC1)CCN(c1ccncc1)CC2", "AC50": "inactive"}
{"smiles": "COc1ccccc1C(=O)NC(=S)N1CCCc2ccccc21", "AC50": "inactive"}
{"smiles": "C=C(C)C1Cc2nc(N)nc(C)c2C1", "note": "(stereo not given)", "AC50": "inactive"}
{"smiles": "O=[N+]([O-])c1ccc(N2CCCCC2)c(Cl)c1N1CCCCC1", "AC50": "inactive"}
{"smiles": "C/C(=N\\NC(=O)c1cccc(C)c1)c1cccc(NC(=O)c2ccco2)c1", "activity, negative = inhibition": "-7.23% [at 2.29 µM] (inactive)"}
{"smiles": "Cc1ccc(S(=O)(=O)N[C@H](C(=O)O)C(C)C)cc1", "activity, negative = inhibition": "-11.9% [at 11.4 µM] (inactive)"}
{"smiles": "Cc1nc(NC(=O)c2ccccc2)sc1-c1csc(Nc2ccc(F)cc2)n1", "AC50": "10 µM (active)"}
{"smiles": "O=C(O)C1CCCCC1C(=O)Nc1cc(Cl)ccc1Cl", "note": "(stereo not given)", "AC50": "inactive"}
{"smiles": "CO[C@@H]1/C=C\\O[C@@]2(C)Oc3c(C)c(O)c4c(c3C2=O)C(=N[C@H]2CC[C@H](O)O[C@@H]2C)C=C(NC(=O)/C(C)=C\\C(=O)[C@@H]2C[C@@H]2[C@@H](O)[C@H](C)[C@@H](O)[C@H](C)[C@H](OC(C)=O)[C@@H]1C)C4=O", "AC50": "1.26 µM (active)"}
{"smiles": "COc1ccc(C(C(=O)NCc2ccccc2)N(Cc2cccs2)C(=O)c2cnccn2)cc1", "note": "(stereo not given)", "AC50": "0.708 µM (active)"}
{"smiles": "C=C(C)C1CC=C(C)/C(=N/NC(=O)c2ccc(NC(=O)c3cccc(C)c3)cc2)C1", "note": "(stereo not given)", "AC50": "12.6 µM (active)"}
{"smiles": "CC(C)CCN1CC(C(=O)N2CCN(c3ccc(F)cc3)CC2)CC1=O", "note": "(stereo not given)", "AC50": "inactive"}
{"smiles": "CN(C)Cc1ccccc1-c1ccc2ncnc(NC3CCNCC3)c2c1", "AC50": "inactive"}
{"smiles": "C[n+]1cccc(CNC(=O)/C=N/O)c1", "AC50": "inactive"}
{"smiles": "CCOc1cc(CNCCO)c(Cl)cc1OCC(=O)NCCc1ccccc1", "AC50": "0.794 µM (active)"}
{"smiles": "Cc1ccc(/C=N\\NC(=O)c2cc(OCC(F)(F)F)ccc2OCC(F)(F)F)cc1", "AC50": "inactive"}
{"smiles": "Cn1c(=O)c2[nH]c(CCCCc3nc4c([nH]3)c(=O)n(C)c(=S)n4C)nc2n(C)c1=S", "AC50": "1.26 µM (active)"}
{"smiles": "COc1ccc2c(c1)CCc1sc(NC(=O)c3ccc(C)cc3)nc1-2", "AC50": "10 µM (active)"}
{"smiles": "Cc1snc(SCC(=O)N/N=C(\\N)COc2cccc(C(F)(F)F)c2)c1C#N", "AC50": "3.16 µM (active)"}
{"smiles": "Cn1nc(-c2ccccc2)c(C(=O)Nc2ccc(Cl)cc2)c1Cl", "AC50": "inactive"}
{"smiles": "COc1ccc(NC(=S)Nc2ccccc2)cc1", "activity, negative = inhibition": "-19.5% [at 11.4 µM] (inactive)"}
{"smiles": "CSc1nc(-c2ccccc2)nn1C(=O)c1ccccc1", "AC50": "inactive"}
{"smiles": "CN(C)CCOC(=O)c1ccc(N)cc1", "activity, negative = inhibition": "-4.56% [at 11.4 µM] (inactive)"}
{"smiles": "O=C(N/C(=C/c1cccs1)c1nc2ccccc2[nH]1)c1ccccc1", "AC50": "14.1 µM (active)"}
{"smiles": "CCOC(=O)c1cc(NC(=O)c2ccc(OC)cc2)c(=O)oc1-c1ccccc1", "AC50": "inactive"}
{"smiles": "COc1ccccc1-c1ccc2ncnc(NCCNC(C)=O)c2c1", "AC50": "20 µM (active)"}
{"smiles": "Cc1ccc2nc(-c3cccnc3)oc2c1", "AC50": "39.8 µM (active)"}
{"smiles": "COc1cccc(-c2nc(NCc3cnc(C)cn3)c3ccccc3n2)c1", "AC50": "2.51 µM (active)"}
{"smiles": "COc1ccc2[nH]cc(CCNc3cc(-c4ccccc4OC)ncn3)c2c1", "AC50": "6.31 µM (active)"}
{"smiles": "COC(=O)[C@@]1(Cc2ccc(F)cc2)[C@H]2c3cc(C(=O)N4CCCC4)n(CCc4ccc(OC)c(Br)c4)c3C[C@H]2CN1C(=O)c1ccccc1", "AC50": "2.51 µM (active)"}
{"smiles": "Nc1nc(Br)c2c(F)cccc2c1-c1ccc(F)cc1", "AC50": "22.4 µM (active)"}
{"smiles": "O=S1(=O)C=C(N2CCOCC2)c2ccccc21", "activity, negative = inhibition": "-21% [at 11.4 µM] (inactive)"}
{"smiles": "O=C1c2cccc3cccc(c23)C(=O)N1CC1CCN(CC(O)COc2ccc3ccccc3c2)CC1", "note": "(stereo not given)", "AC50": "7.94 µM (active)"}
{"smiles": "COc1ccc(NC(C)=O)cc1NC(=O)CN1CCN(CC(=O)Nc2ccccc2Cl)CC1", "AC50": "12.6 µM (active)"}
{"smiles": "NC(=O)C1(N2CCCCC2)CCN(C(=O)c2cccn3c(=O)c4cc(Cl)ccc4nc23)CC1", "AC50": "11.2 µM (active)"}
{"smiles": "COc1cccc(OC)c1OCCCN1CCOCC1", "AC50": "inactive"}
{"smiles": "C(=C1/CCCC2=C1Nc1ncnn1C2c1ccccc1)/c1ccccc1", "note": "(stereo not given)", "AC50": "inactive"}
{"smiles": "COc1cc(CNC(C)(C)CO)ccc1OCC(=O)Nc1ccc(Br)cc1", "activity, negative = inhibition": "0.897% [at 2.29 µM] (inactive)"}
{"smiles": "COc1ccc(C)cc1NC(=O)CN1CCN(S(=O)(=O)c2ccc(F)cc2)CC1", "AC50": "7.94 µM (active)"}
{"smiles": "O=C(Nc1ccc(-c2csc(-c3ccccc3)n2)cc1)c1ccccc1Cl", "AC50": "inactive"}
{"smiles": "CC#CCCCC(=O)Nc1ccc(C(=O)O)cc1", "AC50": "inactive"}
{"smiles": "COc1cccc(NC(=S)NN2CCN(C)CC2)c1", "AC50": "inactive"}
{"smiles": "NC(=O)c1cccc(N)c1", "AC50": "inactive"}
{"smiles": "Cc1cc(F)ccc1S(=O)(=O)Nc1ccccc1C(=O)Nc1ccccc1N1CCOCC1", "AC50": "0.891 µM (active)"}
{"smiles": "CCOC(=O)N/N=C\\c1ccc([N+](=O)[O-])o1", "activity, negative = inhibition": "-11.7% [at 2.29 µM] (inactive)"}
{"smiles": "C=CC[N+]1(CC#CCOC(c2ccccc2)c2ccccc2)CCOCC1", "AC50": "inactive"}
{"smiles": "CO[C@@H]1COC(=O)[C@H]2CCCN2C(=O)[C@@H](C)COC(=O)CCC[C@H]1C", "activity, negative = inhibition": "-20.2% [at 11.4 µM] (inactive)"}
{"smiles": "CN(CC(=O)Nc1ccc(F)c(F)c1)S(=O)(=O)c1cccc2nsnc12", "AC50": "5.01 µM (active)"}
{"smiles": "O=C(O)[C@H](Cc1cc(I)c(O)c(I)c1)C1CCCCC1", "activity, negative = inhibition": "-12.6% [at 11.4 µM] (inactive)"}
{"smiles": "CCN(Cc1ccccc1)Cc1cccc([N+](=O)[O-])c1", "AC50": "inactive"}
{"smiles": "Cc1nc2cnc(Oc3cccc(Cl)c3)nc2n(CCc2ccccc2)c1=O", "AC50": "inactive"}
{"smiles": "COc1ccc(OCC(=O)NNC(=O)c2ccc(-c3ccccc3)cc2)cc1", "AC50": "inactive"}
{"smiles": "CCCCC#Cc1ccccc1CC(=O)Nc1ccccc1", "AC50": "1 µM (active)"}
{"smiles": "Cc1ccc(C2=Nc3ccccc3S[C@@H](c3cccc([N+](=O)[O-])c3)C2)cc1", "AC50": "3.98 µM (active)"}
{"smiles": "Cc1ccccc1-n1nc2c(c1NC(=O)c1c(-c3ccccc3Cl)noc1C)CSC2", "AC50": "1.12 µM (active)"}
{"smiles": "C#CCCCO/N=C1/C[C@@H](O)[C@@H](O)[C@@H]2[C@H]3C(=O)N(c4ccc(F)cc4F)C(=O)[C@@H]3CC[C@@H]12", "AC50": "3.16 µM (active)"}
{"smiles": "COC(=O)[C@@]1(Cc2ccc(F)cc2)[C@H]2c3cc(C(=O)N4CCCC4)n(CCc4ccc(O)c(O)c4)c3C[C@H]2CN1C(=O)c1ccccc1", "AC50": "2.51 µM (active)"}
